SW480 rereplic: A quantitative high throughput screen for small molecules that induce DNA re-replication in SW480 colon adenocarcinoma cells. SW480 DNA re-replication, Hoechst DNA content imaging, 48 h. Potency, µM (titrated, usually from 46.1 µM), inactives show at the highest dose re-replication activation, most hits filed as activators. hit rate 1.8% among 340,000; note: % of control where 0% means no effect; nearly all actives have a fitted effect of over 55% in size
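Per well, 250 cells were exposed to pinned compound for 48 hr. Nuclear DNA was visualised with Hoechst (40 min, 37 C) and total object intensity recorded by fluorescence scanning.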
HT1080NT lethal: qHTS for induction of synthetic lethality in tumor cells producing 2HG: qHTS for the HT-1080-NT fibrosarcoma cell line | HT-1080-NT fibrosarcoma viability, CellTiter-Glo ATP luminescence, 48 h | hit rate 1.6% among 360,000 | AID 686970, 2013 | Potency, µM (top dose mostly 46.1 µM), for the others: top-dose activity, negative = less viability, usual class: cytotoxic;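 note: NT is the 2HG producing partner of a matched IDH1 knockdown line; 0% = DMSO-treated cells and -100% = media-only wells without cells; nearly all actives have a fitted effect of over 55% in size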
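Luminescent CellTiter-Glo readout after 48 hours of compound exposure at 37 degrees C defined viability of HT-1080-NT cells. Activity was normalized to DMSO wells and cell-free media wells; concentration-response curves were fitted and assigned curve classes.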
KB-V1 cytotox: qHTS assay for MDR1-selective chemotherapeutics: Primary screen using the drug-selected MDR subline cells KB-V1 | KB-V1 MDR cells viability, CellTiter-Glo, 72 h | Potency, µM (top dose mostly 46.1 µM), actives largely listed as cytotoxic | hit rate 3.4% among 400,000 | AID 1347076, 2019; note: % is set by controls: 0 for no effect and ±100 for the full control effect; nearly all actives have a fitted effect of over 60% in size
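Drug-selected KB-V1 cells, grown in DMEM lacking phenol red with 10% FBS, receive compound titrations; after three days at 37 degrees C, surviving cell ATP is quantified by CellTiter-Glo luminescence and responses normalized and curve-fitted.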
HT1080 IDH1KD tx: qHTS for induction of synthetic lethality in tumor cells producing 2HG: qHTS for the HT-1080-IDH1KD cell line | Potency, µM (series often up to 46.1 µM), without a hit: at the top dose activity, negative = toxicity, usual class: cytotoxic | AID 686971, 2013 | hit rate 2% among 360,000 | HT-1080 IDH1 knockdown viability, ATP luminescence, 48 h;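 note: 0% = DMSO wells and -100% = cell-free medium wells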
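Viability of IDH1-knockdown HT-1080 fibrosarcoma cells was assessed by CellTiter-Glo after 48 h at 37 °C with titrated compound; concentration-effect curves were classified by fit quality and response size.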
KB-3-1 tox: qHTS assay for MDR1-selective chemotherapeutics: Primary screen using the parental adenocarcinoma cell KB-3-1. KB-3-1 viability, CellTiter-Glo ATP luminescence, 72 h. Potency, µM (series often up to 46.1 µM), most hits filed as cytotoxic. hit rate 1.4% among 400,000; note: % is set by controls: 0 for no effect and ±100 for the full control effect; nearly all actives have a fitted effect of over 60% in size
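72 h, 37 °C compound treatment of KB-3-1 parental cells; CellTiter-Glo added, 10 min, luminescence read. Data corrected against DMSO-only plates and normalized before curve fitting.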
MCF10A rereplic: A quantitative high throughput screen for small molecules that induce DNA re-replication in MCF 10a normal breast cells | MCF 10A DNA re-replication, Hoechst nuclear intensity, 48 h | Potency, µM (doses to about 46.1 µM), inactives show at the top dose activity, positive = re-replication, most hits filed as activators | hit rate 2.9% among 350,000 | AID 624296, 2012; note: % of control where 0% means no effect; nearly all actives have a fitted effect of over 50% in size
Starred values were filed as active, the others as inactive; i = inactive; ? = inconclusive; . = no result shown; ! = a repeat was not active; [ ] = dose if it differs, or a comment. Sampled rows, rich in hits. Any-hit rate of the full collection: about 8%. Calls come from the whole dose curve; as a rule, active = well fitted curve in the direction sought with a large enough effect; inconclusive = small, poorly fitted or top-dose-only effect, or another doubt; inactive = no such curve, though single readings can be large; an effect the other way counts as inactive or inconclusive. Potency is the fitted concentration of half-maximal effect.

SMILES	SW480 rereplic	HT1080NT lethal	KB-V1 cytotox	HT1080 IDH1KD tx	KB-3-1 tox	MCF10A rereplic
Cc1ccc(/C=C/c2ccc(=O)n(Cc3ccccc3Cl)n2)cc1	-5%	?	21µM*	-1%[9.24 µM]	?	?
Cc1ccc(-c2cn(-c3ccccc3)c(SCC(=O)NC3CCS(=O)(=O)C3)n2)cc1C (configuration not stated)	2%	3%	3.7µM*	3%	i	15%
CCO[C@@H]1OC(C(=O)Nc2ccccc2)=C[C@H](c2coc3ccccc3c2=O)[C@H]1CCCO	3%	-6%	i	-1%	i	-34%
COc1cc(OC)c(NC(=O)c2csc(C)c2)cc1Cl	19%	-20%	i	0%	i	7%
CC1Cc2ccccc2N1C(=O)CSc1nnc(Cn2nnc3ccccc32)n1C (configuration not stated)	-2%	-1%	18µM*	-13%	i	4%
COc1ccc(-c2cc3nc(C)c(CCC(=O)NCc4ccc(F)cc4)c(C)n3n2)c(OC)c1	-35%	-11%	i	-2%	i	-1%
CC(=O)O[C@H]1C(=O)[C@@]2(C)[C@H]([C@H](OC(=O)c3ccccc3)[C@]3(O)C[C@H](OC(=O)[C@H](O)[C@@H](NC(=O)c4ccccc4)c4ccccc4)C(C)=C1C3(C)C)[C@]1(OC(C)=O)CO[C@@H]1C[C@@H]2O	2.6µM*	?	13µM*!	0.0082µM*	0.046µM*!	?
CCOc1ccc(C(O)(c2ccccc2)C(CN2CCCC2)c2ccccc2)cc1 (configuration not stated)	21µM*	?	i	-3%	i	122%
CCSc1nc2ccccc2n1C(=O)/C=C/c1ccc(OC)c(OC)c1	5.8µM*	8.2µM*	?	5.8µM*	?	4.1µM*
CCN1C(=O)c2ccc(C(=O)NCc3ccc4c(c3)OCO4)cc2C1=O	-9%	2%	i	10%	i	2%
COC1=C(N)C(=O)c2nc(-c3nc(C(=O)O)c(C)c(-c4ccc(OC)c(OC)c4O)c3N)ccc2C1=O	-149%	0.0092µM*	0.21µM*	0.0082µM*	0.15µM*	-8%
Cc1ccccc1OCC(=O)Nc1ccc2c(c1)OCCO2	1%	2%	i	4%	i	0%
N#CCC(=O)Nc1ccc(C(=O)OCC(=O)NCCCc2ccccc2)cc1	-7%	3%	i	15%	i	-11%
O=C(CN1CCN(C2CCCCC2)CC1)NCCC1=CCCCC1	-3%	0%	i	7%	i	1%
COc1cc(-c2noc(C)c2/C=C/c2ccc(C(=O)O)cc2)cc(OC)c1OC	?	?	i	18µM*	?	?
CS/C(N)=N/N=C/c1cc(C)ccc1O	15µM*	0%	i	-11%	i	1%
COc1ccc(C(=O)CCN(C)C)c2ccccc12	.	.	i	.	i	.
COc1ccc(S(=O)(=O)N2CCCCC2)cc1NC(=O)CSc1ncnc2ccccc12	21%	-10%	21µM*	-10%	i	18%
Cc1ccc(S(=O)(=O)N2CCCCC2)cc1NC(=O)CSc1nncn1-c1ccccc1	-5%	1%	?	-6%	i	-6%
C/C(=N\NC(=O)c1ccccc1-n1cccc1)c1ccccn1	.	?	i	?	10µM*	.
COc1ccc(N=C2SC(CC(=O)Nc3cccc(Cl)c3)C(=O)N2Cc2ccco2)cc1 (configuration not stated)	?	?	?	16µM*	?	?
c1ccc2nc3c(cc2c1)CCCCCC3	-4%[9.22 µM]	-2%	i	0%	i	-3%
Cc1cccc(-n2nnnc2SCC(=O)c2cc(C)n(Cc3ccco3)c2C)c1	-3%	-20%	18µM*	?	i	10%
CC(=Nc1ccccc1)C1=C(O)C(Cc2cccc(F)c2)NC1=O (configuration not stated)	.	0.026µM*	1.2µM*	?	?	.
O=C(COc1ccc2ccccc2c1)NCCc1ccc2c(c1)OCCO2	2%	-5%	i	-5%	i	18%
SMILES	SW480 rereplic	HT1080NT lethal	KB-V1 cytotox	HT1080 IDH1KD tx	KB-3-1 tox	MCF10A rereplic
CSc1cccc(NC(=S)N2CCCN(Cc3ccccc3F)C2)c1	5%	-26%	i	-14%	i	?
CCCCCCCCCCCCCC[n+]1ccc(C)cc1	?	.	.	.	.	55%
COC(=O)c1sc2ccccc2c1NC(=O)c1ccc(S(=O)(=O)N2CC(C)CC(C)C2)cc1 (configuration not stated)	-13%	5%	i	-6%	i	3%
CCSc1nnc(NC(=O)CSc2nccn2-c2cc(C)cc(C)c2)s1	-5%	19%	i	13%	i	12%
CN(C)C(=O)COc1ccc2ccc(=O)oc2c1	-2%	-1%	i	0%	i	1%
Cc1cc(SCC(=O)NN)c2cc(Br)ccc2n1	?	?	i	-24%	i	9.2µM*
O=C(Cc1ccc([N+](=O)[O-])cc1)NCC1CCCO1 (configuration not stated)	0%	-2%	i	2%	i	-1%
COC1=C(C)C(=O)C2=C(C1=O)C1C3CC4=C(C(=O)C(OC)=C(C)C4=O)C(CNC(=O)C(C)=O)N3C(C#N)C(C2)N1C (configuration not stated)	?	18µM*	2.3µM*	0.082µM*	0.1µM*	?
COc1cc(OC)cc(C2=Cc3ccc(OC)cc3C(CC(C)=O)N2c2ccc(-c3cccs3)cc2)c1 (configuration not stated)	.	-2%	i	-12%	7.3µM*	.
COC(=O)c1sc2ccccc2c1-n1cccc1C(=O)C(=O)Nc1ccc(F)cc1	-1%	-3%	i	-1%	i	-1%
COc1cccc(C2=CC(c3cc(OC)ccc3OC)n3nnnc3N2)c1 (configuration not stated)	?	?	16µM*	?	6.5µM*	?
COC(=O)C(Nc1ccccc1Cl)(c1cc(C)c(O)c(C)c1)C(F)(F)F (configuration not stated)	-2%	?	8.2µM*	?	?	?
Cn1nnnc1SCc1csc(Nc2ccccc2)n1	0%	-5%	i	-2%	i	6%
Cc1ccccc1CNC(=O)C(=O)NCCC1CCCCN1S(=O)(=O)c1ccccc1 (configuration not stated)	0%	1%	6.5µM*	-4%	?	15%

Screens (PubChem)
